Assay outcomes as filed in PubChem BioAssay.
Shown are actives, neighbours in structure and some others; about 2.9% of the full set was active somewhere.
GRK2 aptamer HTS = inhibitors of human GRK2 displacing RNA aptamer; P25098; bead flow cytometry, FAM-aptamer displacement from GRK2; inhibition of aptamer binding, % at 10 µM; 330,000 compounds, 0.59% hits;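 active = inhibition of aptamer binding above 40%, roughly 3 SD of noise, on plates passing a quality check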;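 also: median bead fluorescence of bound FAM aptamer so fluorescent compounds give negative values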
Target sequence (P25098 whole entry, looked up): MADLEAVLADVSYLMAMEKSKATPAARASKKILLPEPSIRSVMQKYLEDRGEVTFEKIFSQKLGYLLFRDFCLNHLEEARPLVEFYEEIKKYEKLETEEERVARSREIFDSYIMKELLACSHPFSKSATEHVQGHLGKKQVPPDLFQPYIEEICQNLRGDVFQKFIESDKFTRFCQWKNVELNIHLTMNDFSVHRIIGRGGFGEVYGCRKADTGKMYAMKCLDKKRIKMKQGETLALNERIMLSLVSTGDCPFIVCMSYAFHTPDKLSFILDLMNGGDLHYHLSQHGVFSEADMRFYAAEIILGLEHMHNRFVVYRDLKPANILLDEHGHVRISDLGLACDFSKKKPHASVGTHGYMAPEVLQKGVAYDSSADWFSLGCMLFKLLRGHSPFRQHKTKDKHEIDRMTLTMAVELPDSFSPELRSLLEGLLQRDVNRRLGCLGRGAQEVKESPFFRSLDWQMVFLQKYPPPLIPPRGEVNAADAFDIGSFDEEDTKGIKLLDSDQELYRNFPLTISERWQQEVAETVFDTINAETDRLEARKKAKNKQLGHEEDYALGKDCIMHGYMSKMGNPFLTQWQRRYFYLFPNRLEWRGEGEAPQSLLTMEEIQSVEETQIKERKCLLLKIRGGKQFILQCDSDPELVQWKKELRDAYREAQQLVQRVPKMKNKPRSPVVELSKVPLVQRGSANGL
MEKK2 WT-MEK5 = raises or lowers MEK5 binding to wildtype human MEKK2 PB1 domain; Q9Y2U5; bead flow cytometry, Alexa488-MEK5 binding to MEKK2 WT; actives lie on both sides; binding response (% of control), % at 10 µM; 290,000 compounds, 1.1% hits; in the data active = binding response below about 67% or above about 130%
MEKK2mut PB1 HTS = signal of MEK5 binding to mutant human MEKK2 PB1 domain. bead flow cytometry, Alexa488-MEK5 binding to MEKK2 mutant. percent response, % at 10 µM. 290,000 compounds, 0.35% hits. AID 1530; in the data active = percent response above about 24%, passing the limit was not always enough
B2AR ag = activates human beta-2 adrenergic receptor causing internalization. response, % (no concentration beside the values). P07550. Am2.2-beta2AR cells, FAP receptor internalization, flow cytometry. 340,000 compounds, 0.43% hits;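 active = response above a set limit, near 3 SD of response in nonfluorescent compounds, cut at about 42% in these data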
MEKK3 PB1 HTS = modulators (inhibitors or enhancers) of MEK5 binding to human MEKK3 PB1 domain. Q99759. bead-based flow cytometry, Alexa488-MEK5 binding to MEKK3; actives lie on both sides; 0 = blocked by unlabeled MEK5, 100 = vehicle. binding response (% of control), % at 10 µM. 290,000 compounds, 1.4% hits. AID 1529;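 active = binding response more than 3 SD above or below the average of its plate-row segment, actives on both sides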;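 also: Alexa488 bead fluorescence after subtracting the streptavidin-only scavenger bead signal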
MEKK2wt confirm = raises or lowers MEK5 binding to wildtype human MEKK2, retest. shares compounds with MEKK3 PB1 HTS. bead flow cytometry, Alexa488-MEK5 binding to MEKK2 WT; actives lie on both sides. binding response (% of control), % at 10 µM. 5,900 compounds, 2.4% hits. AID 1892; in the data active = binding response below about 16% or above about 210%; inactive = in between
MEKK2mut-MEK5 = signal of MEK5 binding to mutant human MEKK2, retest; shares compounds with MEKK3 PB1 HTS; bead flow cytometry, Alexa488-MEK5 binding to MEKK2 mutant; percent response, % at 10 µM; 5,900 compounds, 2% hits; AID 1893; in the data active = percent response mostly above about 71%, no sharp cut-off; inactive = mostly below about 38%;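 also: higher means compound restores mutant binding toward wildtype level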
MEKK3 confirm = MEKK3-MEK5 PB1 inhibition, single concentration confirmation; shares compounds with MEKK3 PB1 HTS; bead flow cytometry, Alexa488-MEK5 binding to MEKK3; stronger effect = lower value; binding response (% of control), % at 10 µM; 5,900 compounds, 1.8% hits; AID 1894;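 active = binding response below 72% of control, or above a set upper limit, though filed actives all read lower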;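 also: 100% = DMSO only wells and 0% = binding blocked by excess unlabeled MEK5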
An asterisk follows results filed as active; nt = no result given; [ ] = dose if it differs, or a comment.

SMILES	GRK2 aptamer HTS	MEKK2 WT-MEK5	MEKK2mut PB1 HTS	B2AR ag	MEKK3 PB1 HTS	MEKK2wt confirm	MEKK2mut-MEK5	MEKK3 confirm
O=C(NCCc1ccccc1)c1cccc(NC(=O)C2CCCC2)c1	nt	nt	nt	-10	nt	nt	nt	nt
COCCn1c(SCc2ccc(OC)c(F)c2)nc2ccccc2c1=O	12	134	7	-1	156*	101	2	103
CCCC(=O)N1N=C(c2ccccc2)CC1c1cn(C)c2ccccc12 (configuration not stated)	0	107	3	5	134*	100	-4	100
O=C(CC1Sc2ccccc2NC1=O)NNc1cc(Cl)ccc1Cl (configuration not stated)	nt	nt	nt	4	nt	nt	nt	nt
CNC(=O)CSc1nnc(-c2cc(C)cc(C)c2)o1	0	102	5	0	102	nt	nt	nt
COc1ccccc1N(C)S(=O)(=O)c1ccc(C(=O)Nc2ccc(C)cc2C)cc1	nt	nt	nt	4	nt	nt	nt	nt
O=C(CNC(=O)c1cccc(Br)c1)N/N=C/c1cc(Br)cc(Br)c1O	0	123	22	13	151*	108	4	105
O=c1cc(-c2ccc(F)cc2)oc2ccccc12	0	2.0*[inhibitor]	2	0	2.0*[inhibitor]	99	6	104
O=[N+]([O-])c1ccc(O)c(C=Nc2ccc3oc(Cc4ccc(Cl)cc4)nc3c2)c1	5	106	174*	nt	134*	93	-4	104
CCc1cccc(NC(=S)N(CCOC)C2CCN(C(C)=O)CC2)c1	1	118	34*	-4	123*	110	11	110
COc1ccccc1NC(=O)CSc1nnc(-c2ccc(C)cc2)o1	2	99	-4	2	102	nt	nt	nt
O=C(CN1C(=O)CSc2ccccc21)NC1CCCC1	0	nt	nt	-3	nt	nt	nt	nt
Clc1ccc(-c2csc(N3CCSCC3)n2)cc1	0	103	0	-5	103	nt	nt	nt
CCn1c(=N)n(CC(=O)c2ccc(Br)s2)c2ccccc21	5	110	0	-4	80	nt	nt	nt
Oc1ccc(Cl)cc1/C=C/c1ccc2cccc(O)c2n1	nt	119	0	9	128*	94	-8	103
Cc1cc[n+](C(C)C(=O)c2ccc(Cl)cc2)cc1 (configuration not stated)	0	107	3	-2	102	nt	nt	nt
O=C(Cc1cccs1)N/N=C/C=C/c1ccccc1	4	104	0	-6	129*	104	0	104
O=C(N/N=C\c1ccc(-c2ccc([N+](=O)[O-])cc2)o1)c1ccc2c(c1)OCO2	2	108	2	0	142*	96	-1	99
CCC1CCc2sc(C(=O)NCC(c3ccc(OC)cc3)N3CCCC3)cc2C1 (configuration not stated)	0	nt	nt	22	nt	nt	nt	nt
O=C(Nc1ccc(S(=O)(=O)Nc2nccs2)cc1)c1cnc(Cl)c(Cl)c1	3	54	-8	-8	46*[inhibitor]	104	-2	103
CC(=O)Oc1ccccc1N(C(C)=O)S(=O)(=O)c1ccc2ccccc2c1	5	91	-13	3	93	nt	nt	nt
Cc1nn(-c2ccccc2)c(Cl)c1CN(C(=O)CCl)c1ccc(Cl)cc1	3	112	3	-180	145*	100	-2	103
COc1ccc(CN2CCC(C(N)=O)CC2)cc1OCc1ccccc1	0	107	0	1	103	nt	nt	nt
CCN1C(=O)/C(=C/C=C2/Sc3ccccc3N2CCO)SC1=S	0	71	-7	9	74	nt	nt	nt
CCOc1ccc(-n2c(SCc3ccc([N+](=O)[O-])cc3)nnc2-c2ccc(OC)cc2)cc1	0	102	0	-10	143*	99	-2	103
SMILES	GRK2 aptamer HTS	MEKK2 WT-MEK5	MEKK2mut PB1 HTS	B2AR ag	MEKK3 PB1 HTS	MEKK2wt confirm	MEKK2mut-MEK5	MEKK3 confirm
Cc1coc2c1C(=O)C(=O)c1c-2ccc2c(C)cccc12	5	138*	1	18	120	101	1	107
COc1ccccc1OCCC(=O)OCC(=O)Nc1ccc(Br)cc1	0	108	1	4	134*	102	2	103
CCCOc1ccc(N2C(=O)CC(NNC(=O)c3ccc(COc4ccccc4)o3)C2=O)cc1 (configuration not stated)	0	99	3	-12	142*	98	-4	97
Cc1ccc(CCNC(=O)C2CCN(S(=O)(=O)c3ccc4c(c3)NC(=O)C(C)S4)CC2)cc1 (configuration not stated)	0	95	-5	1	95	nt	nt	nt
CCC1(c2ccc(Cl)cc2)NC(=O)N(CC(=O)NC2CCCC(C)C2C)C1=O (configuration not stated)	nt	nt	nt	-4	nt	nt	nt	nt
Brc1cc2c(cc1C1Nc3ccccc3C3C=CCC31)OCO2 (configuration not stated)	9	98	-2	4	67*[inhibitor]	98	-2	103
CCOc1cc(CNCC(C)C)cc(Cl)c1OCc1ccccc1	0	121	2	6	110	nt	nt	nt
O=C(COc1ccc(F)cc1)c1c(O)cc(O)cc1O	0	115	24	0	132*	104	2	101
CCOC(=O)N1CCC(N(CCN(C)C)C(=S)Nc2cccc(C)c2)CC1	10	108	0	-1	138*	105	0	103
O=[N+]([O-])c1ccc(N2CCNCC2)cc1Sc1nc2ccccc2[nH]1	0	144*	19	7	104	107	-1	102
Cc1ccc2[nH]c3c(=O)n(CC(=O)N4CCN(C)CC4)ncc3c2c1	2	100	0	-1	103	nt	nt	nt
CCOC(=O)c1cc(CC)sc1/N=C/C1=C(O)CC(C)(C)CC1=O	0	109	1	-1	136*	103	-3	100
Cc1ccc(NC(=O)C2C3CCC(O3)C2C(=O)O)cc1Cl (configuration not stated)	3	3.0*[inhibitor]	-61	2	2.0*[inhibitor]	100	-5	99
CC(=O)Nc1ccc(/C(C)=N/NS(=O)(=O)c2ccccc2)cc1	1	107	0	2	128*	108	5	106
